Measurements as given in PubChem BioAssay AID720628 (The Scripps Research Institute Molecular Screening Center, 2013).
This is one part of the list. Unmarked numbers belong to inactive results.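 How the source made its calls: active means inhibition above the campaign cutoff, the mean of compounds within control limits plus 3 SD (cut at about 14% in these data); inactive means the rest.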

Target: Fibrinogen beta chain (Homo sapiens) (UniProt P02675)
Assay: Tn7 displacement from DD(E) complex – biochemical, fluorescence polarization, human fibrin, Tn7 probe, confirmation (AID 720628);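 further: 100% = median FP of high control wells holding Aha-Tn7 inhibitor peptide; displacers lower polarization since freed probe rises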
Settings: FP displacement of TRITC-Tn7 peptide from DD(E); at 8.3 µM; stronger effect = higher value; 0% set at plate's compound-well median

Chain of Fibrinogen beta chain (Homo sapiens) (P02675 whole entry, looked up): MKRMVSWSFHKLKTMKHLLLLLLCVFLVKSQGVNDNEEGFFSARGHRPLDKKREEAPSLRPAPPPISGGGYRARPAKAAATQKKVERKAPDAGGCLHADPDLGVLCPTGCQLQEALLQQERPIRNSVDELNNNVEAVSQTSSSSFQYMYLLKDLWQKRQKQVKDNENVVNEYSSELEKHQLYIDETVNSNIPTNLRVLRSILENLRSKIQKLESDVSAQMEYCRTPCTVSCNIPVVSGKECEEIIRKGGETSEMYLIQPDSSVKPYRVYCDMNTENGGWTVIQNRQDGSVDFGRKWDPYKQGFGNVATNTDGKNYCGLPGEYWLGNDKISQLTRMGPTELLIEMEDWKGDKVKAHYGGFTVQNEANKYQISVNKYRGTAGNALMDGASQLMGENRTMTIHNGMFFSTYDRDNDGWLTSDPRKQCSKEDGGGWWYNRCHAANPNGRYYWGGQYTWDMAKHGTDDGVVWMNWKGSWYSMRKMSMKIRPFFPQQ

Cc1nnc2n1N=C(c1ccc3c(c1)NC(=O)CO3)CS2
inhibition: -7.07%

COc1ccc(N=Nc2c(-c3ccc(OC)cc3)[nH]oc2=O)cc1
inhibition: -2.03%

Cc1cc2nc3c(=O)n(Cc4ccccc4)c(=O)[nH]c3nc2cc1N
inhibition: -4.02%

COc1cc(C(=S)N2CCOCC2)ccc1O
inhibition: 8.15%

CN1c2ccc(C=O)c3c(C=O)ccc(c23)N(C)C1(C)C
inhibition: 1.94%

c1cc(-c2nn[nH]n2)ccc1CN1CCCCC1
inhibition: -9.45%

Cc1nn(C)cc1N1C(=O)c2cccc3c(N)ccc(c23)C1=O
inhibition: 12.5%
